Compound activity: PubChem, National Center for Advancing Translational Sciences (NCATS)
Nrf2 ARE act = qHTS of Nrf2 Activators | Potency, µM (series often up to 46.1 µM), without a hit: top-dose activation, usual class: activators | actives 0.31% (n = 410,000) | AREc32 ARE-luciferase reporter (MCF7-derived line), luminescence, 24 h; also: potency is read from the fitted curve at half-maximal effect; % of control where 0% means no effect; nearly all actives have a fitted effect of over 65% in size
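ARE-driven firefly luciferase activity in AREc32 cells measured after a 24 hr compound exposure at 37 deg C, using Steady-Glo reagent and a 30 min room-temperature hold.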
Nrf2 inh = Nrf2 qHTS screen for inhibitors; A549 ARE-Fluc reporter, luciferase luminescence, 18-24 h; Potency, µM (top dose mostly 46 µM), inactives show at the top dose activity change, negative = inhibition, most hits filed as inhibitors; actives 2.1% (n = 360,000); also: potency is read from the fitted curve at half-maximal effect; % is scaled to controls: 0 for no effect and ±100 for the full control effect; nearly all actives have a fitted effect of over 60% in size
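Two sequential reads on A549 ARE_Fluc cells exposed to compound for 18-24 h: a CellTiter-Fluor fluorescence read for viability, then a luciferase luminescence read for Nrf2/ARE activity.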
miR-21 act = qHTS Assay for Modulators of miRNAs and/orActivators of miR-21. HeLa miR-21 FLuc reporter, luciferase, 48 h. Potency, µM (top dose mostly 38.3 µM), inactives show top-dose activity change, positive = activation, actives largely listed as activators. 340,000 tested, under 10 active. AID 2288, 2010;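 also: % of control where 0% means no effect; miR-21 action dims this reporter so a rising signal means less miR-21 action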
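HeLa cells endogenously expressing miR-21, stably carrying CMV-driven firefly luciferase with a downstream miR-21 binding site, 2000 cells/well. Titrations up to approximately 40 uM, 48 hours; luciferase luminescence read.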
ClpP mod = qHTS Assay for Activators of ClpP. Potency, µM (titrated, usually from 57.5 µM), for the others: top-dose activity change, negative = active. purified B. subtilis ClpP, FRET peptide cleavage, 20 min. actives 1.9% (n = 340,000). ATP-dependent Clp protease proteolytic subunit (Bacillus subtilis (strain 168)), P80244. AID 651965, 2013; active = well fitted falling curve with a large enough effect; inconclusive = small, poorly fitted or top-dose-only effect; inactive = no such curve, though single readings can be large or run the other way; also: potency is read from the fitted curve at half-maximal effect; the source files actives as falling curves though it sought activators and does not explain the sign; nearly all actives have a fitted effect of over 65% in size
Target sequence (P80244 whole entry, looked up): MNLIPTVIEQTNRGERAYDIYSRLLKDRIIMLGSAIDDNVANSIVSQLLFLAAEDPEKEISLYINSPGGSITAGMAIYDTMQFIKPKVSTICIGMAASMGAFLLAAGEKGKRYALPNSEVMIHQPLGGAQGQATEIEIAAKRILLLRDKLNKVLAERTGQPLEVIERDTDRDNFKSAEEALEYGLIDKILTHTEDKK
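Buffer: 100 mM Tris/HCl pH8, 100 mM KCl, 0.05% low protease BSA, 2.5% glycerol, 0.01% Tween-20. ClpP 10 microg/mL final; 20 min RT; delta FRET normalized to ADEP and DMSO controls.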
IL-2 act = qHTS of IL-2 Activators; activation, % (series mostly up to about 46 µM); IL-2 activation reporter assay, cell-based qHTS; stimulated with anti-CD3/CD4/CD28 beads; in transgenic mouse T cells; actives 0.065% (n = 360,000); in the data active = activation above about 50%; inconclusive = mostly about 30% to 49%; also: 0% is about no effect
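Unstimulated transgenic mouse T cells preincubated 60 min with compound, then stimulated with anti-CD3/anti-CD4-coated beads plus anti-CD28 for 18 h at 37 degrees C. IL-2 response read as EGFP and DsRed fluorescence by plate cytometry.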
A549 tox = Nrf2 qHTS screen for inhibitors: counterscreen for cytotoxicity; A549 ARE-Fluc cells, CellTiter-Fluor viability, 18-24 h; Potency, µM (top dose mostly 46 µM), for inactives: at the highest dose activity change, negative = cytotoxicity, hits mostly inhibitors; actives 0.16% (n = 390,000); also: potency is read from the fitted curve at half-maximal effect; % is scaled to controls: 0 for no effect and ±100 for the full control effect
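A549 ARE_Fluc cells in 5% FBS OPTI-MEM were exposed to compounds in concentration-response for 18-24 h at 37 deg C. Viability was read by CellTiter-Fluor fluorescence (Ex 405/Em 525) after 30 min, before the luciferase read.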
The depositor's hits bear a star; ? = inconclusive; nt = not tested or not shown. Sampled rows, rich in hits. Any-hit rate of the full collection: about 3.7%. Unless noted, calls follow the shape of the dose curve; as a rule, active = well fitted curve in the direction sought with a large enough effect; inconclusive = small, poorly fitted or top-dose-only effect, or another doubt; inactive = no such curve, though single readings can be large; an effect the other way counts as inactive or inconclusive.

SMILES | Nrf2 ARE act | Nrf2 inh | miR-21 act | ClpP mod | IL-2 act | A549 tox
CCc1ccc(NC(=O)c2cc3c(COC(C)=O)cnc(C)c3oc2=O)cc1 | -0.3% | nt | -18.2% | 0.3% | nt | 10.8%
Cc1cc(Br)cc2c(C(=O)OCC(=O)c3ccccc3)cc(-c3ccccc3)nc12 | -0.2% | 10.4% | -11.5% | 0.0% | nt | -4.7%
CCc1nnc(NC(=O)c2ccc(S(=O)(=O)N(CC)Cc3ccccc3)cc2)o1 | -0.6% | 20.6µM* | 28.1% | 0.4% | -0.7 | -13.1%
O=c1c(N2CCN(c3cccc(C(F)(F)F)c3)CC2)csc2ccccc12 | 7.1% | nt | -14.6% | -10.6% | nt | -17.1%
CC(C)c1nc2sc3c(SCC(=O)NCc4ccco4)ncnc3c2c2c1CCC2 | 4.3% | ? | -19.5% | 25.1µM* | 0.1 | -3.9%
C=C(C(=O)c1ccccc1)C(CC(=O)c1ccccc1)c1ccccc1 (stereo unspecified) | 4.1% | 23.1µM* | ? | -2.2% | -3.0 | ?
CCCCOc1ccc(C2C(=O)N(C3CCCCC3)CC(=O)N2C2CCCCC2)cc1 (stereo unspecified) | 0.3% | nt | 0.8% | 0.3% | nt | -6.9%
Nc1c(C(=O)Nc2ccc(Cl)c(C(F)(F)F)c2)sc2nc(-c3ccncc3)ccc12 | 0.4% | 7.31µM* | -7.7% | -1.6% | nt | -3.6%
O=C(Cn1c(=O)[nH]c2ccccc2c1=O)N1CCN(c2cccc(Cl)c2)CC1 | 0.1% | 0.0% | -2.7% | 31.6µM* | 0.7 | 0.4%
O=C1Nc2c(c(=O)[nH]c(=O)n2-c2ccccc2)C1(NS(=O)(=O)c1ccc(Cl)cc1)C(F)(F)F (stereo unspecified) | -0.3% | 15.6% | 0.8% | -2.3% | nt | 6.2%
COc1cccc(CCNC(=O)c2ccc(Cn3c(SCc4ccccc4)nc4cccnc43)cc2)c1 | 2.8% | ? | 2.2% | 25.1µM* | nt | -26.4%
CCn1cc2nc(SCc3ccc(C)cc3)n(CCc3ccccc3)c(=O)c2n1 | -0.5% | 20.6µM* | 9.0% | -2.2% | nt | ?
CCCSc1nc(N2CCOCC2)c2c(c1C#N)CCCC2 | 0.0% | -16.4% | -14.3% | -11.4% | -2.5 | -0.3%
COc1ccc(-n2ncc(C(=O)N3CCN(c4ccccn4)CC3)c2C2CCN(C(=O)OC(C)(C)C)CC2)cc1 | -0.2% | -1.2% | 3.3% | -5.6% | nt | 10.5%
CN1/C(=C\C=C2/SC(=S)N(CC(=O)O)C2=O)C(C)(C)c2ccccc21 | 1.1% | 4.11µM* | 2.1% | nt | 6.5 | 9.2µM*
O=C(O)CN1C(=O)/C(=C/c2ccc(-c3cccc(Cl)c3)o2)SC1=S | nt | -5.7% | nt | nt | nt | -15.8%
CC1C(=O)N2CCCc3cc(S(=O)(=O)Nc4ccccc4C(N)=O)cc1c32 (stereo unspecified) | 0.1% | -6.0% | nt | 31.6µM* | -0.2 | -6.2%
Cc1nc2cc(-c3cccs3)[nH]n2c(=O)c1C | 6.5% | 9.5% | nt | 14.1µM* | 0.6 | -4.2%
CCOc1ccccc1CNC(=O)c1ccc(NC(=O)N2CCSc3ncccc32)cc1 | 1.2% | 18.4µM* | -1.2% | ? | nt | 2.4%
Cc1ccc(NC(=O)COc2ccccc2C(N)=O)cc1S(=O)(=O)N1CCCCCC1 | -0.9% | 5.17µM* | nt | -2.2% | -1.0 | ?
CCOc1ccc(NC(=O)CCc2nc3cccnc3n2-c2ccccc2)cc1 | -0.3% | -17.7% | 5.9% | 1.4% | nt | -0.9%
Cc1nc2ccccn2c1-c1csc(NCc2ccco2)n1 | 5.1% | ? | 2.3% | -17.0% | -0.1 | -6.3%
O=C(CN1C(=O)COc2ccc(S(=O)(=O)N3CCOCC3)cc21)NCc1ccc(F)cc1 | -0.7% | 9.1% | -3.2% | 0.7% | nt | 11.7%
Cc1ccc(NC(=O)COc2cccc(C)c2C)cc1S(=O)(=O)N1CCCCCC1 | 0.2% | 25.9µM* | nt | nt | -2.5 | -9.7%
CN(Cc1ccccc1)S(=O)(=O)c1ccc(C(=O)Nc2nnc(C3CC3)o2)cc1 | -1.9% | ? | ? | 0.0% | -3.7 | -3.9%
SMILES | Nrf2 ARE act | Nrf2 inh | miR-21 act | ClpP mod | IL-2 act | A549 tox
CCOC(=O)N/N=C/c1cn(CCCOc2ccccc2)c2ccccc12 | 0.1% | 27.0% | -20.5% | 28.2µM* | -5.9 | 7.9%
Cc1c(C(C)C)c(=O)n(-c2ccc(S(=O)(=O)NC(C)C)cc2)n1C | 0.0% | 18.4µM* | 6.1% | nt | -0.5 | -16.9%
O=C1CCCCC1Nc1ccc2ccccc2c1 (stereo unspecified) | 5.1% | 18.4µM* | nt | nt | -0.6 | ?
CCN(CC)S(=O)(=O)c1ccc(C(=O)Nc2nnc(COC)o2)cc1 | -0.1% | 3.2% | -0.2% | -2.2% | -0.2 | 4.0%
Cc1c(/C=C(\C#N)C(=O)Nc2cccc(Cl)c2)c2ccccc2n1Cc1ccccc1Cl | -0.5% | ? | -6.5% | -3.2% | nt | 0.5%
Cc1ccc(NC(=O)c2ccc(NC(=O)N3CCSc4nc(C)cc(C)c43)cc2)c(Cl)c1 | -1.7% | -24.6% | 4.4% | 17.4% | nt | 9.6%
Cn1c(SCc2ccc(F)cc2)nc2ccc(C(=O)NCc3ccc(F)cc3)cc21 | 0.1% | 23.1µM* | 7.7% | -0.9% | nt | ?
CC(=O)N1c2ccc(S(=O)(=O)N3CCCC(C(=O)N4CCC(C)CC4)C3)cc2CC1C (stereo unspecified) | 0.5% | 20.6µM* | 13.6% | -4.1% | -4.1 | -13.8%
COc1ccc(NC(=S)NCc2ccccc2Cl)c(OC)c1 | -0.2% | 23.1µM* | 16.9% | -0.9% | 0.0 | -0.2%
COc1ccc(-c2nc(NC(=O)Cn3cnnn3)sc2C)cc1 | 0.5% | 3.1% | -3.0% | 0.5% | 0.7 | -1.9%
COc1ccccc1N1CCN(C(=O)CSc2nc3ccccc3nc2Cc2ccccc2)CC1 | 0.4% | nt | 9.4% | 0.5% | nt | 14.8%
COCCNC(=S)N1CCC(C(=O)c2ccc(F)cc2)CC1 | 2.5% | ? | nt | -3.2% | 0.6 | 10.5%
O=C(CSc1ccc(Cl)cc1)N1CCN(c2ccc([N+](=O)[O-])cc2Cl)CC1 | 0.1% | ? | 9.2% | 0.3% | -2.2 | -26.6%
COc1ccc(CCNC(=O)Cn2cc(S(=O)(=O)Cc3cccc(Cl)c3)c3ccccc32)cc1OC | 0.9% | 20.6µM* | ? | 1.5% | nt | ?
CC(C)(C)OC(=O)Cc1nnc(CNC(=O)c2ccccc2)s1 | nt | -12.0% | nt | nt | nt | 1.4%
CC(=O)Oc1ccccc1/C=C/c1ccc2ccccc2[n+]1C | 11.2µM* | ? | -33.8% | -17.7% | -0.9 | ?
CC(=O)N1c2ccc(S(=O)(=O)NCC3CCC(C(=O)N4CC(C)CC(C)C4)CC3)cc2CC1C (stereo unspecified) | 6.0% | 16.4µM* | 20.7% | 0.1% | 1.6 | -12.7%
